Experiment [1] is described as follows: qHTS for Inhibitors of Plasmodium falciparum (DD2) proliferation (AID 504314).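 Note: parasite DNA measured by SYBR Green fluorescence after red cell lysis; plate controls were DMSO vehicle for no effect and artemisinin wells for full effect.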 In short, it runs like this: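 Fluorescence read-out (ex 485/em 535 nm) of SYBR Green-stained parasite DNA quantifies intraerythrocytic growth. Cultures at 0.3% parasitemia and 2.5% hematocrit were treated for 72 h; data normalized to DMSO and 0.29 uM artemisinin wells.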
Background: Quantitative high-throughput screening tests each substance at several concentrations.

Experiment [2] is described as follows: qHTS for Inhibitors of Plasmodium falciparum (GB4) proliferation (AID 504315).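 Note: 0% = DMSO vehicle and -100% = 0.29 µM artemisinin control; nearly all actives have a fitted effect of over 50% in size.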 Summed up:
(§1)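 Erythrocytes infected with P. falciparum line (0.3% parasitemia, 2.5% hematocrit final) incubated with compounds 72 h at 37 °C, 5% CO2; SYBR Green lysis buffer added, fluorescence read next day. Normalized to 0.29 uM artemisinin and DMSO.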

A short description of experiment [3]: qHTS for Inhibitors of Plasmodium falciparum (7G8) proliferation (AID 504316). Note: nearly all actives have a fitted effect of over 65% in size. Note: potency is the fitted concentration of half-maximal effect. In short, it runs like this: as §1
The nature of experiment [4]: qHTS for Inhibitors of Plasmodium falciparum (CP250) proliferation (AID 504320).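 Note: plate controls were DMSO vehicle for no effect and 0.29 µM artemisinin control for full effect.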 In short, it runs like this:
as §1

The target of experiment [5] is Atrial natriuretic peptide receptor 1 (Homo sapiens) (UniProt P16066). As to the kind of experiment: Natriuretic polypeptide receptor (hNpr1) antagonism - Pilot CMLD screen (AID 1347052; calls by dose curve;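 note: cGMP level read as GloSensor luciferase luminescence after agonist stimulation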; note: potency is the fitted concentration of half-maximal effect).
Chain of Atrial natriuretic peptide receptor 1 (Homo sapiens) (P16066 whole entry, looked up): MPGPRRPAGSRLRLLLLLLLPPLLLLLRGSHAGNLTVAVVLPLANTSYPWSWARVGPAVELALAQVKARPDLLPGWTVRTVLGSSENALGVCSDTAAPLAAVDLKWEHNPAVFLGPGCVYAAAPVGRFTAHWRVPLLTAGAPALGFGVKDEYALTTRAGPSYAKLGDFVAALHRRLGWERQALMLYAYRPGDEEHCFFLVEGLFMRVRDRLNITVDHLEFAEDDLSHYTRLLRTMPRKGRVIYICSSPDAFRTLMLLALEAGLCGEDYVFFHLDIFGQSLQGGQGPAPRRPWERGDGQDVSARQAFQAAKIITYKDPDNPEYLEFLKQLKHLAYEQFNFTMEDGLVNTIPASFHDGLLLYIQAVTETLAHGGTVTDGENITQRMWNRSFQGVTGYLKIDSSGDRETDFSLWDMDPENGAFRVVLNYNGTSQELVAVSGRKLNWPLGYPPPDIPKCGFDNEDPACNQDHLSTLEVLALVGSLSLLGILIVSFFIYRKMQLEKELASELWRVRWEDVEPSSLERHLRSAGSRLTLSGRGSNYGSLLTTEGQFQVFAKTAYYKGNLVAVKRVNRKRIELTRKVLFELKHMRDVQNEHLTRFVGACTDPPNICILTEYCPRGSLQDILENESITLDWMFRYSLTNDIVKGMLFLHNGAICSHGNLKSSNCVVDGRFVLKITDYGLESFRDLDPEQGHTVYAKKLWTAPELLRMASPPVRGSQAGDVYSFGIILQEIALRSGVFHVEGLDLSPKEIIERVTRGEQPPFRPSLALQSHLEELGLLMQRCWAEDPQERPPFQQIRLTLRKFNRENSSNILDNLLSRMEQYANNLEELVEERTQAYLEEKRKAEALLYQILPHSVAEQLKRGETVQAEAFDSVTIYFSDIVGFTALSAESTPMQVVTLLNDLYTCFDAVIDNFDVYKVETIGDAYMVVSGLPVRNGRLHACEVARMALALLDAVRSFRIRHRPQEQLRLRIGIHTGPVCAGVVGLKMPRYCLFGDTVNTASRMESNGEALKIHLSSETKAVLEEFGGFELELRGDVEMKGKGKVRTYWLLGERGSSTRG

This note sets out measurements from PubChem BioAssay (NCATS).

Results filed as inconclusive are left out. Values without a mark were called inactive. Activity calls are given as the source filed them. Unless noted, calls come from the whole dose curve; as a rule, active = well fitted curve in the direction sought with a large enough effect; inconclusive = small, poorly fitted or top-dose-only effect, or another doubt; inactive = no such curve, though single readings can be large; an effect the other way counts as inactive or inconclusive.

As to `COC(=O)C1=C(C)N(Cc2ccccc2)C(=S)NC1CCc1ccccc1` (stereo not given), the Potency result in experiment [1], in experiment [2], in experiment [3], in experiment [4] and in experiment [5] was “inactive” throughout.

As for `COC(=O)C1=C(C)N(Cc2ccccc2)C(=NCc2ccc(OC)cc2)NC1c1ccccc1` (stereo not given), the Potency entry in experiment [1], in experiment [2], in experiment [3], in experiment [4] and in experiment [5] was “inactive” in each case.

As to `COC(=O)C(=Cc1cc(Br)c(OC)c(Br)c1)C(=O)OC`, the Potency entry in experiment [1], in experiment [2], in experiment [3], in experiment [4] and in experiment [5] was “inactive” each time.

Take `COC(=O)[C@@H]1[C@@H](c2cccc(C(F)(F)F)c2)NC(=O)N(Cc2ccccc2)[C@@H]1C`: the Potency entry in experiment [1], in experiment [2], in experiment [3], in experiment [4] and in experiment [5] was “inactive” each time.

Take `COc1cccc([C@H]2Oc3ccc(OC)cc3C(=NOC[C@@H](C)[C@H](OCc3ccccc3)C(C)C)[C@H]2O)c1`: the Potency entry in experiment [1], in experiment [2], in experiment [3], in experiment [4] and in experiment [5] was “inactive” in each case.

`COC(=O)N1[C@H]2CC[C@@]3(C)CC(=O)C[C@]1(C)C3c1ccccc12`: the Potency result in experiment [1], in experiment [2], in experiment [3], in experiment [4] and in experiment [5] was “inactive” each time.

In the case of `COC1=CC2C(=O)C(C1=O)[C@H](c1ccccc1)[C@H]2C` (stereo not given in full), the Potency result in experiment [1], in experiment [2], in experiment [3], in experiment [4] and in experiment [5] was “inactive” throughout.

Turning to `COC(=O)C1=C(C(=O)OC)[C@@H]2N(Cc3ccccc3)c3ccccc3[C@@]23C[C@@H](C(=O)OC)N(C(=O)Nc2ccc(C(F)(F)F)cc2)C3=N1`, the Potency result in experiment [1], in experiment [2], in experiment [3], in experiment [4] and in experiment [5] was “inactive” each time.

As to `Cc1cc(O)cc(O)c1C(=O)OC1(C)C(=O)C=C2C=C(C=CC(=O)O)OC=C2C1=O` (stereo not given), the Potency result in experiment [1], in experiment [2], in experiment [3], in experiment [4] and in experiment [5] was “inactive” each time.

As for `O=C1[C@H]2[C@@H]3[C@@H](O)[C@H](O)CC(=NOCc4ccccc4)[C@@H]3CC[C@H]2C(=O)N1C[C@@H]1CCCO1`, the Potency entry in experiment [1], in experiment [2], in experiment [3], in experiment [4] and in experiment [5] was “inactive” each time.

Turning to `O=C1[C@H]2[C@@H]3[C@@H](O)[C@H](O)CC(=NOCc4ccccc4)[C@H]3CC[C@H]2C(=O)N1Cc1ccc2c(c1)OCO2`, the Potency entry in experiment [1], in experiment [2], in experiment [3], in experiment [4] and in experiment [5] was “inactive” in each case.

With `CC(=O)[C@@H]1[C@@H](C)N(Cc2ccccc2)C(=O)N[C@H]1c1ccccc1`, the Potency entry in experiment [1], in experiment [2], in experiment [3], in experiment [4] and in experiment [5] was “inactive” each time.

Turning to `C=CCN1C=C2C(=O)C(C)(OC(=O)c3ccco3)C(=O)C(C=C)=C2C=C1C1CC1` (stereo not given), the activity, negative = inhibition in experiment [1] is 2.08% [at 1.12 µM]. Further, the Potency entry in experiment [2], in experiment [3], in experiment [4] and in experiment [5] was “inactive” in each case.

For the compound `C[C@H]1Cc2c(-c3ccccc3)nc3c(c2CO1)CN(S(=O)(=O)c1ccc2c(c1)OCCN2C)CC3`, the activity, negative = inhibition in experiment [1] is 0.591% [at 1.12 µM]. Moreover, the Potency result in experiment [2], in experiment [3], in experiment [4] and in experiment [5] was “inactive” in each case.

On to `COC(=O)C1=C(C(=O)OC)[C@@H]2N(C)c3ccccc3[C@@]23C[C@@H](C(=O)OC)N(C(=O)c2cc(C)oc2C)C3=N1`, for which the Potency entry in experiment [1], in experiment [2], in experiment [3], in experiment [4] and in experiment [5] was “inactive” each time.

Regarding `COC(=O)C1=C[C@@H]([C@@H](C)[C@H](OC)c2ccccc2Br)[C@@H]2OCCC[C@H]12`, the Potency entry in experiment [1], in experiment [2], in experiment [3], in experiment [4] and in experiment [5] was “inactive” in each case.

Consider `COC[C@H]1O[C@H](c2ccccc2)C=C[C@H]1OCc1cccc(Br)c1`, for which the Potency result in experiment [1], in experiment [2], in experiment [3], in experiment [4] and in experiment [5] was “inactive” in each case.

As for `COC(=O)NC(c1ccccc1)c1c[nH]c2ccccc12` (stereo not given), the Potency entry in experiment [1], in experiment [2], in experiment [3], in experiment [4] and in experiment [5] was “inactive” throughout.

`CC1(OC(=O)c2ccc(Cl)nc2)C(=O)C=C2C=C3CCCN3C=C2C1=O` (stereo not given): the Potency result in experiment [1], in experiment [2], in experiment [3], in experiment [4] and in experiment [5] was “inactive” throughout.

With `C[C@@H]1C=CCCO[C@]12C(=O)N(Cc1ccc(Br)cc1)c1ccccc12`, the Potency result in experiment [1], in experiment [2], in experiment [3], in experiment [4] and in experiment [5] was “inactive” in each case.

On to `COC(=O)C1=C(C(=O)OC)[C@@H]2N(C)c3ccccc3[C@@]23C[C@@H](CO)N(C(=O)c2ccc(Br)cc2)C3=N1`, for which the Potency entry in experiment [1], in experiment [2], in experiment [3], in experiment [4] and in experiment [5] was “inactive” throughout.

For `CCN1C(=O)N(S(=O)(=O)c2ccc(C)cc2)C(c2ccccc2)C(C(=O)OC)=C1C` (stereo not given), the Potency result in experiment [1], in experiment [2], in experiment [3], in experiment [4] and in experiment [5] was “inactive” throughout.

For `C=CCN1C(=O)[C@]2(OCCC=C[C@@H]2C)c2cc(OC)ccc21`, the Potency entry in experiment [1], in experiment [2], in experiment [3], in experiment [4] and in experiment [5] was “inactive” each time.

For the compound `CC(C)CON=C1C[C@@H](O)[C@@H](O)[C@@H]2[C@H]3C(=O)N([C@@H](C)c4ccccc4)C(=O)[C@@H]3CC[C@H]12`, the Potency entry in experiment [1], in experiment [2], in experiment [3], in experiment [4] and in experiment [5] was “inactive” in each case.

For the compound `CC(=O)OC[C@H]1O[C@H](C#CCCCc2ccccc2)C=C[C@H]1OC(C)=O`, the Potency result in experiment [1], in experiment [2], in experiment [3], in experiment [4] and in experiment [5] was “inactive” each time.

On to `OC[C@H]1O[C@H](C#Cc2ccccc2)C=C[C@@H]1O`, for which the Potency result in experiment [1], in experiment [2], in experiment [3], in experiment [4] and in experiment [5] was “inactive” throughout.

`CCCNC(=O)OC[C@H]1O[C@H](CCON=C2c3cc(OC)ccc3O[C@H](c3cccc(OC)c3)[C@H]2O)C=C[C@H]1Oc1ccc(OC)cc1`: the Potency result in experiment [1], in experiment [2], in experiment [4] and in experiment [5] was “inactive” each time. For the same compound, the Potency in experiment [3] was 1.69 µM (active).

For the compound `CC(CCC#N)[N+](=O)[O-]` (stereo not given), the Potency result in experiment [1], in experiment [2], in experiment [3] and in experiment [4] was “inactive” throughout. Also, the Potency in experiment [5] is 5.31 µM (active).
